# Source: PubChem BioAssay (Tox21)
# Records with an inconclusive call do not appear. A call without a number means that no potency is given here. The source made the active and inactive calls. Calls come from the whole dose curve; as a rule, active = well fitted curve in the direction sought with a large enough effect in the repeat runs; inconclusive = weak or mixed curves; inactive = no such curve, though single readings can be large; an effect the other way counts as inactive or inconclusive.
# Test: qHTS RealTime-Glo MT Cell Viability Assay in HepG2 cells - 24 hour (AID 1224867)
# Settings: RealTime-Glo luminescence; series mostly up to 76.8 µM
# In short: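 qHTS, HepG2, 600 cells/well, RealTime-Glo (NanoLuc + prosubstrate) added with cells; 5 h preincubation; DMSO compound addition; 37 C; luminescence at 0/8/16/24/32/40 h.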
# Note: nearly all actives have a fitted effect of over 50% in size.
SMILES,outcome,"activity change, negative = cytotoxicity"
CCN1CCCC1CN (centres undefined),inactive,–
N[C@@H](Cc1ccc(O)cc1)C(=O)O,–,-0.685% [at 6.97 µM] (inactive)
CC(S)C(C)S (centres undefined),inactive,–
C/C(CC(C)C)=N\O,inactive,–
CC(O)CC(C)O (centres undefined),inactive,–
O=C(CN1CCNCC1)NC1CCCCC1,inactive,–
O=C(O)CNC(=O)CNC(=O)CNC(=O)CSC(=O)c1ccccc1,inactive,–
CCC(C)C(C)=O (centres undefined),inactive,–
O=C1CCCCO1,inactive,–
Cc1ncc([N+](=O)[O-])n1CC(C)O (centres undefined),inactive,–
C=CCCCCCCCCC(=O)OCCCC,inactive,–
O=C[O][Al]([O]C=O)[O]C=O,inactive,–
CN1C[C@@H]2C[C@H]1CN2c1cc2c(cc1F)c(=O)c(C(=O)O)cn2C1CC1,–,5.55% [at 15.8 µM] (inactive)
CC/C(C)=N\O[Si](C)(O/N=C(\C)CC)O/N=C(\C)CC,inactive,–
O/N=C/C=N/O,inactive,–
CCCCSCCCC,inactive,–
CC1(C)[C@H]2CC[C@](C)(C2)[C@H]1O,inactive,–
CN1CCOC(c2ccccc2)c2ccccc2C1 (centres undefined),inactive,–
N#Cc1ccccc1O,inactive,–

SMILES,outcome,"activity change, negative = cytotoxicity"
CC(Oc1cc(Cl)ccc1Cl)C(=O)O (centres undefined),inactive,–
C=CCCCC,inactive,–
CC(=O)O[C@@H]1CC2CCC1(C)C2(C)C (some centres undefined),inactive,–
CCCCCCCCCCCCCCC(=O)NC(CO)CCCCCCCCCCCCCC (centres undefined),inactive,–
O=C(O)[C@H](O)c1ccccc1,inactive,–
CCC(C)OC(C)CC (centres undefined),inactive,–
[O-][n+]1cccc(/C(Cl)=N/OC[C@@H](O)CN2CCCCC2)c1,inactive,–
COS(=O)(=O)O,inactive,–
CCCSSCCC,inactive,–
C=C(C)C1CC=C(C)C(=O)C1 (centres undefined),inactive,–
N#CCC(=O)NN,inactive,–
CCCCOC(=O)[C@H](C)O,inactive,–
CCCCCCCCCCCCCCCCCC#N,inactive,–
CC(C)NC(=O)c1ccc(C=O)cc1,inactive,–
O=NN(CCCl)C(=O)NC1CCCCC1,inactive,–
CC(C)Nc1ccccc1,inactive,–
C/C=C(\C)C(C)=O,inactive,–
COc1c2occc2c(OC)c2c(=O)cc(C)oc12,inactive,–

# Test: qHTS RealTime-Glo MT Cell Viability Assay in HEK293 cells - 32 hour (AID 1224868); note: potency is the fitted concentration of half-maximal effect; for activity change, negative = cytotoxic: top concentration of the series differs between compounds
# Settings: RealTime-Glo luminescence; series mostly up to 76.8 µM
# In short: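 Assay medium contained NanoLuc luciferase plus cell-permeant prosubstrate, added with HEK293 cells at 600 cells/well. After 5 h at 37 C/5% CO2 compounds were added; plates stayed at 37 C for 40 h with serial luminescence reads.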
SMILES,Potency,"activity change, negative = cytotoxic"
CCN1CCCC1CN (centres undefined),inactive,–
N[C@@H](Cc1ccc(O)cc1)C(=O)O,–,-0.171% [at 6.97 µM] (inactive)
CC(S)C(C)S (centres undefined),inactive,–
C/C(CC(C)C)=N\O,inactive,–
CC(O)CC(C)O (centres undefined),inactive,–
O=C(CN1CCNCC1)NC1CCCCC1,inactive,–
O=C(O)CNC(=O)CNC(=O)CNC(=O)CSC(=O)c1ccccc1,inactive,–
CCC(C)C(C)=O (centres undefined),inactive,–
O=C1CCCCO1,inactive,–
Cc1ncc([N+](=O)[O-])n1CC(C)O (centres undefined),inactive,–
C=CCCCCCCCCC(=O)OCCCC,inactive,–
O=C[O][Al]([O]C=O)[O]C=O,inactive,–
CN1C[C@@H]2C[C@H]1CN2c1cc2c(cc1F)c(=O)c(C(=O)O)cn2C1CC1,–,9.47% [at 15.8 µM] (inactive)
CC/C(C)=N\O[Si](C)(O/N=C(\C)CC)O/N=C(\C)CC,inactive,–
O/N=C/C=N/O,inactive,–
CCCCSCCCC,inactive,–
CC1(C)[C@H]2CC[C@](C)(C2)[C@H]1O,inactive,–
CN1CCOC(c2ccccc2)c2ccccc2C1 (centres undefined),inactive,–
N#Cc1ccccc1O,inactive,–

SMILES,Potency,"activity change, negative = cytotoxic"
CC(Oc1cc(Cl)ccc1Cl)C(=O)O (centres undefined),inactive,–
C=CCCCC,inactive,–
CC(=O)O[C@@H]1CC2CCC1(C)C2(C)C (some centres undefined),inactive,–
CCCCCCCCCCCCCCC(=O)NC(CO)CCCCCCCCCCCCCC (centres undefined),inactive,–
O=C(O)[C@H](O)c1ccccc1,inactive,–
CCC(C)OC(C)CC (centres undefined),inactive,–
[O-][n+]1cccc(/C(Cl)=N/OC[C@@H](O)CN2CCCCC2)c1,inactive,–
COS(=O)(=O)O,inactive,–
CCCSSCCC,inactive,–
C=C(C)C1CC=C(C)C(=O)C1 (centres undefined),inactive,–
N#CCC(=O)NN,inactive,–
CCCCOC(=O)[C@H](C)O,inactive,–
CCCCCCCCCCCCCCCCCC#N,inactive,–
CC(C)NC(=O)c1ccc(C=O)cc1,inactive,–
O=NN(CCCl)C(=O)NC1CCCCC1,inactive,–
CC(C)Nc1ccccc1,inactive,–
C/C=C(\C)C(C)=O,inactive,–
COc1c2occc2c(OC)c2c(=O)cc(C)oc12,9.52 µM (active),–
